{"source": "the supplement of paper PMC3334620", "note": "In all, about 33,000 sequences were measured (“E-score (-0.5 to 0.5)”: median about -0.016, highest 2% from about 0.3 on). For the sample, the highest values were picked, then their nearest neighbours and some sequences at random.", "data": [{"biological_target": "T1, Yer184c (UniProt P39961)", "T1 sequence": "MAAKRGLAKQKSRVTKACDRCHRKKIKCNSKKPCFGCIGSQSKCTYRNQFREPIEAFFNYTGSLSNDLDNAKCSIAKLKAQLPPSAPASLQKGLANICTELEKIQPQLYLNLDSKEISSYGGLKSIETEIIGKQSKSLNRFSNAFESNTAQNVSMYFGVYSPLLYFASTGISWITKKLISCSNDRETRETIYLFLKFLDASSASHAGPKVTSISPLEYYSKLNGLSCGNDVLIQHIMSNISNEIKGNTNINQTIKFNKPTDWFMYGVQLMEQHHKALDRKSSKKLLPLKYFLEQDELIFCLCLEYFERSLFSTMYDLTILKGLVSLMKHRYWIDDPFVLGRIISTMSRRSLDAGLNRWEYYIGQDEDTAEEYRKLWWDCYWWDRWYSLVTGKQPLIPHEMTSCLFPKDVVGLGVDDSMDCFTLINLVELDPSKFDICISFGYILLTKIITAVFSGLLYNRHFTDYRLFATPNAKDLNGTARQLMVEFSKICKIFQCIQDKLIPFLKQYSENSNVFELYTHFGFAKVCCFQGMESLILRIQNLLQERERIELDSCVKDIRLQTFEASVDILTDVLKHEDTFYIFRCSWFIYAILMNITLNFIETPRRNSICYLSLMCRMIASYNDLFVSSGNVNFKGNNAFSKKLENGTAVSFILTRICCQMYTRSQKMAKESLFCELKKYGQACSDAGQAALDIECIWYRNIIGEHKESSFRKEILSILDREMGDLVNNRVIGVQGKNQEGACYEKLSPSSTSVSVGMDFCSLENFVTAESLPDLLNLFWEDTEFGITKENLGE", "assay": "PBM E-score (8-mer binding enrichment) (E-score (-0.5 to 0.5)); higher = stronger / more preferred TF binding", "details": "protein concentration: 100 nM; construct: GST-full length", "procedure,_shortened": "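GST-tagged yeast TFs (full-length or DNA-binding domain) were made by PURExpress in vitro transcription/translation and applied at about 100-200 nM to universal all-10-mer Agilent arrays. The arrays were made double-stranded by primer extension, on fresh or once-stripped slides. Bound protein was detected with fluorescent anti-GST, and scans were normalised with masliner. Each ungapped eight-base word, pooled with its reverse complement, received an E-score (modified Wilcoxon-Mann-Whitney statistic) from the Universal PBM Analysis Suite.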", "values": [{"sequence": "TCGCGTCA", "PBM E-score": -0.0846}, {"sequence": "AGACCCCG", "PBM E-score": 0.08}, {"sequence": "CACTAGTC", "PBM E-score": -0.184}, {"sequence": "AAGCGCCT", "PBM E-score": -0.14}, {"sequence": "CGGCTCAA", "PBM E-score": 0.314}, {"sequence": "GCTTGTCC", "PBM E-score": 0.114}, {"sequence": "ACGCGGCA", "PBM E-score": 0.096}, {"sequence": "AAAATCGG", "PBM E-score": 0.15}, {"sequence": "CACGGATG", "PBM E-score": 0.108}, {"sequence": "GGGAAATA", "PBM E-score": 0.0562}, {"sequence": "CCGCCGGC", "PBM E-score": 0.442}, {"sequence": "CAAGAGGA", "PBM E-score": -0.0179}, {"sequence": "CTTCCGTA", "PBM E-score": 0.322}, {"sequence": "ATTTCCAC", "PBM E-score": 0.067}, {"sequence": "GCTCCGGA", "PBM E-score": 0.367}, {"sequence": "CTCTCATA", "PBM E-score": -0.0704}, {"sequence": "CGAACTTC", "PBM E-score": 0.13}, {"sequence": "GATATATC", "PBM E-score": 0.266}, {"sequence": "CCGACTAG", "PBM E-score": -0.036}, {"sequence": "GTACTATA", "PBM E-score": 0.176}, {"sequence": "CGATGGTA", "PBM E-score": -0.146}, {"sequence": "ACGGAACG", "PBM E-score": 0.212}, {"sequence": "AGCGGAGA", "PBM E-score": -0.0382}, {"sequence": "ATCCGCGG", "PBM E-score": 0.359}, {"sequence": "AATATCCC", "PBM E-score": -0.0444}, {"sequence": "GGGTCTAC", "PBM E-score": -0.06}, {"sequence": "AAGCACCA", "PBM E-score": -0.224}, {"sequence": "TTATATAA", "PBM E-score": 0.225}, {"sequence": "GGATCCGA", "PBM E-score": 0.242}, {"sequence": "CAAGCAGC", "PBM E-score": -0.149}, {"sequence": "AATTCCGA", "PBM E-score": 0.389}, {"sequence": "CCGGGTAA", "PBM E-score": 0.348}, {"sequence": "ACGTTCCG", "PBM E-score": 0.0307}, {"sequence": "AAGAGGAG", "PBM E-score": -0.115}, {"sequence": "AACAAACT", "PBM E-score": 0.277}, {"sequence": "ATGGTATA", "PBM E-score": -0.0158}, {"sequence": "AACTCCGG", "PBM E-score": 0.424}, {"sequence": "CCTGCTGC", "PBM E-score": -0.143}, {"sequence": "ACTAACTC", "PBM E-score": -0.00452}, {"sequence": "ATTTCGGA", "PBM E-score": 0.348}, {"sequence": "AATAAATG", "PBM E-score": 0.174}, {"sequence": "CTTAGTGC", "PBM E-score": 0.081}, {"sequence": "CCGAGCGA", "PBM E-score": 0.244}, {"sequence": "CGGCACCG", "PBM E-score": 0.346}, {"sequence": "GCTCCGAA", "PBM E-score": 0.298}, {"sequence": "AAGCTCCT", "PBM E-score": -0.237}, {"sequence": "CATCCGCA", "PBM E-score": 0.108}, {"sequence": "TATCTAAA", "PBM E-score": 0.0877}, {"sequence": "ATTTCGTC", "PBM E-score": -0.0283}, {"sequence": "CTCGGCTA", "PBM E-score": 0.352}, {"sequence": "CAGTAAAG", "PBM E-score": -0.177}, {"sequence": "ACGGCAAA", "PBM E-score": 0.211}, {"sequence": "CCCCTGAC", "PBM E-score": -0.0911}, {"sequence": "CTGCCGTC", "PBM E-score": -0.066}, {"sequence": "AAAAATGC", "PBM E-score": 0.143}, {"sequence": "AGCTCGGG", "PBM E-score": 0.138}, {"sequence": "ACACTCTC", "PBM E-score": 0.0613}, {"sequence": "AGGACAAA", "PBM E-score": 0.136}, {"sequence": "GTATCCTA", "PBM E-score": -0.0431}, {"sequence": "ACGGTTGC", "PBM E-score": -0.129}, {"sequence": "CGGTTGAA", "PBM E-score": 0.304}, {"sequence": "GGAGGGCC", "PBM E-score": -0.308}, {"sequence": "GGCCGGAC", "PBM E-score": 0.294}, {"sequence": "ATTCGGGC", "PBM E-score": 0.141}, {"sequence": "CGGAAATC", "PBM E-score": 0.315}, {"sequence": "GCCGGAGA", "PBM E-score": 0.29}, {"sequence": "AACAATAC", "PBM E-score": 0.0929}, {"sequence": "CAAGCCGA", "PBM E-score": 0.324}, {"sequence": "GAGAGGGC", "PBM E-score": -0.293}, {"sequence": "ACCCCGGA", "PBM E-score": 0.142}, {"sequence": "GATTCCGC", "PBM E-score": 0.0917}, {"sequence": "CCGAATCC", "PBM E-score": 0.322}, {"sequence": "GGGCATTA", "PBM E-score": -0.199}, {"sequence": "ATCGGAAC", "PBM E-score": 0.291}, {"sequence": "ATTTCCTG", "PBM E-score": 0.186}, {"sequence": "GACGGCGA", "PBM E-score": -0.034}, {"sequence": "AATTCCCT", "PBM E-score": -0.0636}, {"sequence": "AAGTATTC", "PBM E-score": 0.0574}, {"sequence": "GGGAGATA", "PBM E-score": -0.161}, {"sequence": "AAATAAAT", "PBM E-score": 0.34}, {"sequence": "CTTTATTC", "PBM E-score": 0.0145}, {"sequence": "CCCGGCAG", "PBM E-score": 0.131}, {"sequence": "ACTAACGA", "PBM E-score": 0.00902}, {"sequence": "GGGTCCGA", "PBM E-score": 0.113}, {"sequence": "CTCCGGGA", "PBM E-score": 0.205}, {"sequence": "CGCCTAAC", "PBM E-score": -0.0428}, {"sequence": "AGTGTGCA", "PBM E-score": -0.0513}, {"sequence": "ACTTCCGC", "PBM E-score": 0.166}]}]}
